Measurements as given in PubChem BioAssay AID1851 (National Center for Advancing Translational Sciences (NCATS), 2009).
The campaign covered roughly 16,000 compounds. About 5,700 (36%) were called active. Not shown: some 24% with an inconclusive outcome. Calls come from the whole dose curve; as a rule, active = well fitted curve in the direction sought with a large enough effect; inconclusive = small, poorly fitted or top-dose-only effect, or effect the other way; inactive = no such curve, though single readings can be large or run the other way. Some of the results follow.

Molecular target: Cytochrome P450 1A2 (Homo sapiens) (UniProt P05177)
Sequence (P05177 whole entry, looked up): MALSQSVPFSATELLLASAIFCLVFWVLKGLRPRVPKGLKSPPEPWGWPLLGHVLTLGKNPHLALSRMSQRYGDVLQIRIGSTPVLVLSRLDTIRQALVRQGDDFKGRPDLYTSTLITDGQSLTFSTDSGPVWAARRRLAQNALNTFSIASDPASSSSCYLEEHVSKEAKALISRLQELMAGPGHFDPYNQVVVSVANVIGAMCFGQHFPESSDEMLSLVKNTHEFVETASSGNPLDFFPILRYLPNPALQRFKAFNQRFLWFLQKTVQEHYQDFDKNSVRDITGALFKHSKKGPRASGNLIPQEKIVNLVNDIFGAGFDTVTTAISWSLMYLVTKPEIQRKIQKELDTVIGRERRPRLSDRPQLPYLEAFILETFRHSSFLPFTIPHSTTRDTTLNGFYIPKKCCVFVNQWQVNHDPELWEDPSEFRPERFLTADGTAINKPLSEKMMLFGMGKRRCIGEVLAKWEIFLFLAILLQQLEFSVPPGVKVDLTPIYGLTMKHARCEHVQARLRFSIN
Experiment: Cytochrome panel assay with activity outcomes
Settings: recombinant CYP, pro-luciferin dealkylation, luminescence, p450-cyp1a2; series mostly up to 57.1 µM
% is set by controls: 0 for no effect and ±100 for the full control effect.

AC50, active:
O=C(c1cccc(F)c1)N1CCC2(CCCN(c3ccc(-c4ccccc4)cc3)C2)CC1 15.8 µM
Nc1c(-c2cccs2)cnn1-c1nc(-c2ccc(Cl)cc2Cl)cs1 1.26 µM
c1ccc2c(-c3c[nH]c4ccccc34)c3ccccc3nc2c1 3.16 µM
CCOc1c(OC(C)=O)ccc(/C=C/c2ccc3cccc(OC(C)=O)c3n2)c1[N+](=O)[O-] 4.47 µM
COc1ccc(CNc2ncncc2-c2ccc3c(c2)OCO3)c(OC)c1 0.501 µM
COC(=O)N[C@H](c1ccccc1)[C@@]1(C)C[C@@H]1[C@@H](C)C(=O)Nc1ccc2ccccc2c1 12.6 µM
c1cncc(-c2ccc3ncnc(N4CCNCC4)c3c2)c1 1.26 µM
COCCNc1ncnc2ccc(-c3ccc(N(C)C)cc3)cc12 0.251 µM
c1ccc2c(CSCCc3ccncc3)cccc2c1 0.178 µM
COc1ccc(CNc2ccnc(-c3ccc4c(c3)OCO4)n2)c(OC)c1 1.26 µM
CCn1c(SCC(=O)N2CCOCC2)nc2oc3c(Cl)cc(Cl)cc3c(=O)c2c1=O 12.6 µM
O=C1CC(c2cccs2)c2cc3c(cc2N1)OCO3 (centres undefined) 0.631 µM
COc1ccccc1C/C(N)=N/OC(=O)c1ccc(C)c([N+](=O)[O-])c1 14.1 µM
Cc1ccc(CSc2nnc3c(n2)OC2(Nc4ccccc4-3)C(=O)Nc3ccc(F)cc32)cc1 (centres undefined) 14.1 µM
Cc1cccc(C)c1OC[C@@H](N)C(C)C 12.6 µM
Cc1cnnn1-c1ccc(C(=O)CCl)cc1 2.82 µM
CN=C(N)/N=C(\N)Nc1cc2ccccc2c2ccccc12 0.251 µM
C=C(C)[C@H]1CC=C(C)/C(=N/NC(=O)CNc2ccccc2OC)C1 15.8 µM
c1ccc2oc(C3=NCCN3)cc2c1 5.01 µM
Nc1[nH]n2c(=O)c3c(nc2c1N=Nc1ccccc1)CCCC3 5.62 µM
O=S(=O)(c1cccc2c(I)cccc12)N1CCCNCC1 10 µM
C=C1C(=O)C=C2CN(C(=O)c3ccccc3)[C@@](Cc3ccc(F)cc3)(C(=O)OC)[C@@H]12 15.8 µM
O=[N+]([O-])c1c(NCCO)cc(Sc2nc3ccccc3s2)c2nonc12 1 µM
CCOC(=O)CCCNC(=O)c1cncc(Br)c1 12.6 µM
COc1cc(/C=C2/C(=N)N3C=CSC3=NC2=O)ccc1OCCCOc1c(C)cccc1C 3.55 µM
Cc1cnc(CNc2ncncc2-c2ccccc2C)cn1 25.1 µM
Clc1ccc(COn2c(-c3ccccc3)nc3ccccc32)cc1 1.58 µM
CC1CCN(c2ccccc2NC(=S)NC(=O)c2cccs2)CC1 7.08 µM
Cc1cccc(NC(=O)CC2Nc3cccc4cccc(c34)NC2=O)c1 (centres undefined) 5.01 µM
COc1ccc(C(=O)NCc2ccc(-c3nc4ccccc4s3)cc2)cc1 3.16 µM
COc1ccc(-c2nc3cnc(Nc4cccc(OC)c4)nc3n(CCC#N)c2=O)cc1 6.31 µM
c1cc2c(cc1C1CCCCC1)c1c3n2CCN[C@H]3CCC1 15.8 µM
c1ccc2cc(C3=NCCN3)ncc2c1 0.501 µM
CCCCCc1nc2c(=O)[nH]c3ccccc3c2o1 0.398 µM
CN(C)c1ccc(-c2ccc3ncnc(NCc4ccccc4)c3c2)cc1 0.501 µM
C/C(=N\NC(=O)CSCc1ccc(Cl)cc1)c1ccc2c(c1)OCCO2 7.94 µM
O=C(Nc1nnc(-c2ccc(Cl)cc2)o1)Nc1ccccc1Cl 1.58 µM
Cc1ccc(NNS(=O)(=O)c2ccc(C)cc2)cc1 2.82 µM

AC50, inactive:
Cc1ccccc1C(=O)NNC(=O)c1ccc(F)cc1
O=c1ncn(-c2ccccc2F)c2ncccc12
CCCC(O)(CCC)C(=O)NN1CCCCC1
O=C(NCCCN1CCCC1=O)c1ccc(CNS(=O)(=O)c2ccc(F)cc2)cc1
CCOc1cc(/C=C2/C(=N)N3C=CSC3=NC2=O)ccc1OCCCOc1ccccc1C
CS(=O)(=O)c1ccc([C@H](O)[C@H](CO)NC(=O)C(Cl)Cl)cc1
N#Cc1cccc(NC(=O)N2CCCC3(CCN(C(=O)c4csnn4)CC3)C2)c1
COc1ccc(Cc2nnc(NC(=O)CSc3ccc(C)cc3)s2)cc1OC
NC(=O)CC(c1ccccc1)c1ccco1 (centres undefined)
CCc1ccc(C(CC(=O)c2ccc(Cl)cc2)C(=O)O)cc1 (centres undefined)
Cc1ccc(C)c(N2CCN(C(=O)C3CCN(S(=O)(=O)c4cccc5nsnc45)CC3)CC2)c1
NC(=O)N[C@H]1NC(=O)NC1=O
COC(Cc1nnc(SC)n1-c1ccc(Cl)cc1)OC
c1ccc(C2OCC3(CO2)COC(c2ccccc2)OC3)cc1 (centres undefined)
COc1cc(/C=N/NC(=O)c2cccnc2)ccc1OC(=O)c1ccc2c(c1)OCO2
O=C(NCC(c1cccnc1)N1CCOCC1)Nc1ccccc1 (centres undefined)
COC(=O)[C@@]1(Cc2ccc(F)cc2)[C@H]2c3cc(C(=O)N4CCCC4)n(Cc4ccc(OC(F)(F)F)cc4)c3C[C@H]2CN1C(=O)c1ccccc1
NC(=O)C1(NC(=O)[C@@H]2CC3(CC(c4cccc(NC(=O)c5cc([N+](=O)[O-])cc([N+](=O)[O-])c5)c4)=NO3)CN2C(=O)c2ccccc2)CC1 (some centres undefined)
Cc1n[nH]c(C)c1S(=O)(=O)N1CCOCC1
Cn1c(CN2CCOCC2)nnc1SCc1ccccc1
CC(C)NC(=O)N1CCCC2(CCN(C(=O)c3cc(C(F)(F)F)cc(C(F)(F)F)c3)CC2)C1
O=P(O)(CCc1ccccc1)C(O)c1ccccc1 (centres undefined)
CS(=O)(=O)N1CCC2(CCCN(C(c3ccccc3)c3ccccc3)C2)CC1
O=C(c1cc(C(F)(F)F)cc(C(F)(F)F)c1)N1CCC[C@@]2(CCN(c3ncccn3)C2)C1
O=C(NCc1ccccc1)C(c1ccc(F)cc1)N(Cc1ccco1)C(=O)c1ccccn1 (centres undefined)
COc1cc2c(cc1OC)C(C(=O)N1CCOCC1)C(c1cccs1)N(C)C2=O (centres undefined)
O=C(c1ccco1)N1CCC2(CC1)CN(C(c1ccccc1)c1ccccc1)C2
Cn1cc(C(=O)c2ccc(Cl)cc2Cl)cc1C(=O)O
O=C(c1cnccn1)N1CCC2(CCCN(c3ccccc3)C2)CC1
O=C(CN1C(=O)C2C3C=CC(C3)C2C1=O)Nc1ccc(C(=O)O)cc1 (centres undefined)
COC(=O)c1cn(NC(=O)c2ccc(F)cc2)c(=O)c2ccccc12
CC(C)NC(=O)N1CC[C@@]2(CCCN(C(=O)c3cccc(F)c3)C2)C1
O=C(CCN1CCN(CC(=O)Nc2ccccc2Cl)CC1)Nc1ccccc1F
NCCNS(=O)(=O)c1cccc2cnccc12
COCCCN1C(=O)C(=O)/C(=C(/O)c2ccc(OC)cc2C)C1c1cccnc1 (centres undefined)
CCC[C@@H]1C[C@@]1(CCC)C(NC(=O)c1ccc(-c2ccccc2)cc1)c1cccc(Cl)c1 (some centres undefined)
COCC(=O)N1CCC2(CCCN(Cc3nccs3)C2)CC1
O=C(N/N=C/c1ccc2c(c1)OCO2)/C(=C/c1ccc2c(c1)OCO2)NC(=O)c1ccccc1
CC(C)NC(=O)N1CCCC2(CCN(C(=O)c3ccncc3)CC2)C1
COC(=O)N1CCC2(CC1)CCN(c1ccccn1)CC2
COc1ccccc1CNC(=O)CCCn1c(=O)c2ccccc2n(CC(=O)NC2CCCC2)c1=O
COc1ccc(-c2nn(-c3ccccc3)cc2/C=N/NC(=O)c2ccc3c(c2)OCO3)cc1

activity, negative = inhibition, inactive:
Cc1cc(Cl)nc2ccc(Cc3ccc4nc(Cl)cc(C)c4c3)cc12 -13.2% [at 2.29 µM]
CN(C)CCCNc1ncnc2nc[nH]c12 -16.6% [at 11.4 µM]
O=C(O)c1ccc(OCc2ccccc2)c(Cl)c1 -3.18% [at 2.29 µM]
C=CC[C@@H]1C=C[C@H](O/N=C(\C)CCN2CCc3nc(CC)c(CC)cc3C2)[C@H](CO)O1 -3.35% [at 11.4 µM]
O=C(O)[C@H]1[C@H](C(=O)O)[C@H](C(=O)O)C[C@@H]1C(=O)O -9.47% [at 11.4 µM]
CC(C)(C)NCC[C@@H](O)c1cc(C(F)(F)F)nc2c(C(F)(F)F)cccc12 -9.91% [at 2.29 µM]
O=C(O)C1CC2(C1)CC(C(=O)O)C2 (centres undefined) -6.34% [at 2.29 µM]
CCOC(=O)N/N=C1/C[C@@H](O)[C@@H](O)[C@@H]2[C@@H]3C(=O)N(Cc4ccccc4)C(=O)[C@H]3CC[C@@H]12 -3.55% [at 11.4 µM]
C[C@@H]1CC[C@H]2C(=O)NC[C@@H](O)CN2[C@@H]1c1ccc(Br)cc1 -9.06% [at 11.4 µM]
